Screening data deposited in PubChem BioAssay by Broad Institute.
AF4-AF9 inh – MLL-AF4/AF9 protein interaction inhibition; P42568; AlphaScreen, biotin-AF4 peptide binding to FLAG-AF9; inhibition, % at 10 µM; hit rate 0.47% among 350,000; AID 651704;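 active means every replicate reaching a set inhibition limit, whatever the replicate mean, cut at about 25% in these data; inconclusive means mean inhibition reaches that limit but some replicates miss it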;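 further: 0% = plate neutral control median and 100% = total signal loss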
Target sequence (P42568 whole entry, looked up): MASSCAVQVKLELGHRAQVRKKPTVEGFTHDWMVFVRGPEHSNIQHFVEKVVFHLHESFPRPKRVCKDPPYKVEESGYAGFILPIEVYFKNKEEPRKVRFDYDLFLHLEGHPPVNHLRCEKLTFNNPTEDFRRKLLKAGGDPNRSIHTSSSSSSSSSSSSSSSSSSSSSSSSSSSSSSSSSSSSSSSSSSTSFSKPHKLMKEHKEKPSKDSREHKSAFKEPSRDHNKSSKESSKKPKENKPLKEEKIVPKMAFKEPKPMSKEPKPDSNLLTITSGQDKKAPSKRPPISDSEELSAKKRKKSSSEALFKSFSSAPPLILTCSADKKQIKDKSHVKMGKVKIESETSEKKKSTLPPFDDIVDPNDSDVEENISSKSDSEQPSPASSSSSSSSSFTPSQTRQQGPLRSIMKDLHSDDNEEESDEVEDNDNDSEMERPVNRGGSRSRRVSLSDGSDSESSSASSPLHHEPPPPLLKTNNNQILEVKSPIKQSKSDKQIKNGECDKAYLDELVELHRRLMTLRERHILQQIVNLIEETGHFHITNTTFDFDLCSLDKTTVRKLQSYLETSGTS
rRNA inh HTS – selective bacterial rRNA inhibition in E. coli | E. coli WT GFP vs humanized-ribosome RFP mutants, fluorescence, 24 h; active compounds read low; DMSO median 0, no signal -100 | GFP signal change (wild-type ribosome), % (no concentration beside the values) | hit rate 1.6% among 350,000;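 active means significant combined selectivity score with lowered wild-type GFP, culture density cut under 30%, mutant RFP and density less affected; inactive means any of these conditions unmet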
Wnt bcat act – Wnt/beta-catenin pathway activation. Wnt/beta-catenin reporter cell assay, activator, plate reader. activation, % at 9.35 µM. hit rate 1.2% among 300,000; in the data active means activation above about 30%, passing the limit was not always enough; inconclusive means no clear call, values can overlap the other calls;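 further: 0% = neutral control wells and 100% = positive control wells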
esBAF inh – blocks esBAF chromatin remodeling in mouse ES cells; reporter increase, % at 12.5 µM; hit rate 2% among 350,000; Bmi1-luciferase knock-in reporter, 24 h; 100% = twice the neutral-well signal; in the data active means activation above about 40%; inconclusive means no clear call, values can overlap the other calls;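 further: 0% = median of the plate's neutral control wells and 100% = double that signal; a rise in the Bmi1 reporter signal indicates esBAF inhibition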
MITF act – activators of MITF-driven TRPM1 promoter activity in SK-MEL-5 cells; SK-MEL-5 TRPM1-promoter luciferase, 24 h; % of positive control, neutral wells = 0; activation, % at 12.5 µM; hit rate 0.75% among 300,000;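 active means mean activation of at least 80% with every replicate also reaching 80%; inconclusive means mean reaches 80% but some replicate falls short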;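 further: 0% = neutral control wells and 100% = parthenolide positive control wells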
Active calls of the source: *; u = inconclusive; x = no result given. An excerpt weighted towards active compounds, which were near 3.7% of everything screened.

SMILES	AF4-AF9 inh	rRNA inh HTS	Wnt bcat act	esBAF inh	MITF act
S=C1SCN(Cc2cccnc2)CN1Cc1ccccc1	2	-29*	-2	2	3
Cc1ccc(NC(=S)/C(=C(\[O-])c2ccc(F)cc2)[n+]2ccccc2)cc1	7	-25*	4	x	13
COc1ccccc1OCC(=O)N/N=C1\CCc2ccccc21	x	x	x	46*	50
CC1(C(=O)NS(=O)(=O)c2cccc(OC(F)F)c2)CCN1C(=O)Cc1ccccc1 (stereo not drawn)	2	8	2	-3	x
COc1ccc(-c2ccc(C(=O)Nc3ccc4c(c3)OCO4)c3occc23)c(C)c1	1	-6	3	59*	x
COc1cc(/C=N/n2cnnc2)ccc1OS(=O)(=O)c1ccccc1[N+](=O)[O-]	4	-19*	-1	x	3
O=C(NCCCn1ccnc1)c1cc2nc(-c3ccc(Br)cc3)cc(C(F)(F)F)n2n1	x	x	-7	x	3
NC(=O)C1CCN(c2nc(-c3ccccc3F)cs2)CC1	3	5	u	38	88*
CCc1ccc(/C=C\C(=O)N2CCCC2)cc1	-3	-19*	3	37	44
CCCCc1nc2cc(C(=O)N3CCCC(COC)C3)ccc2o1 (stereo not drawn)	-1	8	22	63*	63
COc1ccc2c3c([nH]c2c1)[C@@H](CO)N(C(=O)CN(C)C)CC31CCN(C(=O)c2cccnc2)CC1	-1	2	x	x	x
O=C1c2ccccc2C(=O)N1CCC1=CCCCC1	x	x	x	54*	31
C/C(CC(=O)Nc1ccc2c(c1)OCCO2)=N\NC(=O)Cc1ccccc1	1	1	-3	6	-2
CCOC1=C2[C@H](c3ccccc3)N(S(=O)(=O)c3ccccc3)C[C@H]2n2c(=O)n(-c3ccccc3)c(=O)n2C1	-64	14	-1	5	x
Cc1cc(Br)cc(Cl)c1OC(=O)c1cnccn1	-1	7	-2	-1	-2
O=C(O)C[C@@H]1CC[C@@H](NC(=O)c2ccncc2)[C@@H](CO)O1	-8	2	x	-1	x
Cc1ccc(S(=O)(=O)CCC(=O)NCCN2C(=O)S/C(=C\c3ccccc3)C2=O)cc1	x	x	-1	45*	0
COc1ccc(C(=O)NCc2cn3cccc(C)c3n2)cc1OC	-4	0	0	-2	x
COc1ccc2c3c([nH]c2c1)[C@@H](CO)N(C(=O)Nc1ccc(F)cc1)CC31CN(C(=O)Cc2ccccc2)C1	5	-5	x	x	x
Cn1ccc2c(N(Cc3ccccc3)Cc3ccccc3)cc3c(c21)C1CCC3C1 (stereo not drawn)	6	-1	0	0	x
Cc1ccc(C)c(N2CCN(C(=O)CCc3nc(-c4ccccc4Br)no3)CC2)c1	-3	-5	8	43*	59
Cc1ccc2nc(NC(=S)NC(=O)c3ccco3)sc2c1	9	-15*	20	x	42
Cc1cccnc1C1=NOC(Cc2ccccc2)C(=O)N1Cc1ccc2c(c1)OCO2 (stereo not drawn)	5	-18	-2	3	x
FC(F)(F)c1cccc(-c2cc3nc(NCCOc4ccccc4)ccn3n2)c1	-33	7	6	34	x
CC(=O)Nc1cccc(NC(=O)c2ccc3[nH]c(C)c(C)c3c2)c1	5	-4	5	49*	32
SMILES	AF4-AF9 inh	rRNA inh HTS	Wnt bcat act	esBAF inh	MITF act
Cn1nc(-c2ccc(C(=O)NCCO)cc2)c2ccccc2c1=O	-2	-2	6	x	-3
COc1cccc(NC(=O)c2ccc(-c3ccccc3[N+](=O)[O-])o2)c1	1	-43	3	x	35
COc1cc(C)ccc1OCCOCCOc1cccc2ccc(C)nc12	1	-32*	-2	-10	-8
COc1ccc2[nH]c3c(c2c1)CCn1c-3nc2ccccc2c1=O	-10	x	41*	-14	28
Cc1ccc2nc3ccc(N4CCCCCCC4)nn3c(=O)c2c1	x	x	29	60*	x
COc1ccc(N2CCN(CCC(O)c3ccc4ccccc4c3)CC2)cc1 (stereo not drawn)	0	1	-2	0	7
O=C1N[C@H](c2ccccc2)COCc2cn(nn2)CC[C@@H]1Cc1cccc(Cl)c1	-2	-2	x	x	x
C[C@@H]1CN([C@@H](C)CO)C(=O)Cc2cc(N(C)C)ccc2O[C@H]1CN(C)Cc1ccc(C(F)(F)F)cc1	43*	-24	x	0	x
C[C@H](CO)N1C[C@H](C)[C@@H](CN(C)C(=O)Nc2ccccc2F)Oc2cc(Br)ccc2S1(=O)=O	-2	-3	-1	3	x
Cc1ccc(NC(=S)N=Nc2c(O)[nH]c3ccccc23)cc1	0	5	16	x	-2
Cc1cc(=O)[nH]c(NC(=O)Cc2ccccc2)n1	2	7	0	-2	x
CC12CCC(/C(=C/NNc3ccc([N+](=O)[O-])cc3[N+](=O)[O-])C1=O)C2(C)C (stereo not drawn)	15	-23*	-5	-3	x
